# From PubChem BioAssay (Tox21)
# Records with an inconclusive call do not appear. Where a call stands in place of a potency, no number is given. Active and inactive are the calls of the source. The call rests on the fitted dose curve.
# Assay: Nuclear factor erythroid 2-related factor 2/antioxidant responsive element (Nrf2/ARE) small molecule agonists: luciferase reporter gene qHTS assay in human keratinocytes (AID 1919969); further: nearly all actives have a fitted effect of over 35% in size
# Settings: KeratinoSens HaCaT ARE-luciferase, luminescence, 24 h; series mostly up to 92.4 µM
# Excerpt: National Center for Advancing Translational Sciences [NCATS]
# Division of Preclinical Innovation [DPI]
# U.S. Environmental Protection Agency [EPA]
# National Institutes of Environmental Health Sciences [NIEHS]
# National Toxicology Program [NTP]
# U.S. Food and Drug Administration [FDA]
# Oxidative stress has been implicated in the pathogenesis of a variety of diseases ranging from cancer to neurodegeneration. The antioxidant response element (ARE) signaling pathway plays an important role in the amelioration of oxidative stress. The KeratinoSens (Givaudan, Switzerland) is an in vitro test method which quantifies luciferase induction as a measure of activation of Keap1-Nrf2-antioxidationt/electrophile response element (ARE) dependant pathway in HaCaT human keratinocytes stably transfected with a selectable plasmid. The KeratinoSens assay is a cell-based assay with a reporter cell line to detect potential skin sensitizers by their ability to induce the Nrf2/ARE-response. The activation of the report gene under culture conditions can be detected by ONE-Glo Luciferase Assay System (Promega, Madison, WI). This cell line has been used to screen the Tox21 10K compound library to identify agonists that induce oxidative stress. The cytotoxicity of the Tox21 compound library against the KS-ARE cell line was tested in parallel by measuring the cell viability using CellTiter- Fluor assay system (Promega, Madison, WI) in the same wells.
# HaCaT derived cell line KeratinoSens were dispensed at 1,500 cells/5uL/well in 1536-well white wall/solid bottom plates using a Multidrop Combi (ThermoFisher Scientific, Waltham, MA) dispenser. After the assay plates were incubated at 37 C/5% CO2 for 5 h, 23 nL of compounds dissolved in DMSO, positive controls or DMSO only was transferred to the assay plate by a pintool workstation (Kalypsys, San Diego, CA). The plates were incubated at 37 C/5% CO2 for 23 h, followed by addition of 1uL/well of CellTiter-Fluor reagent into the assay plates using a Flying Reagent Dispenser (Aurora Discovery, San Diego, CA) for cell viability readout that measures cytotoxicity. After 1 h incubation at 37 C/5% CO2 the fluorescence intensity was measured using a ViewLux (PerkinElmer, Shelton, CT) plate reader. Then 4uL/well of One-Glo were added using a Flying Reagent Dispenser. After the plates were incubated at room temperature for 30 min, the luminescence intensity in the assay plates was measured using ViewLux plate reader.
# Potency means the concentration at half of the fitted maximal effect.
Structure (SMILES),Potency,"activity, positive = activation"
CC(C)NCC(O)COc1ccc(CC(N)=O)cc1 (stereo not given),inactive,
CCN(CC)C(=O)c1ccc(O)c(OC)c1,inactive,
O=C1CCCCC1C1CCCCC1 (stereo not given),inactive,
COC(=O)CCS,inactive,
COc1cc(N)ccc1C,inactive,
CC(=O)/C=C/C=C1/C2CCC(C2)C1(C)C (stereo not given),inactive,
C=CC(=C)CCCC(C)(C)OC(C)=O,inactive,
N=C(N)N1CCc2ccccc2C1,,-4.04% [at 8.39 µM] (inactive)
O=C(Cl)c1ccc(Cl)cc1Cl,inactive,
COc1nccnc1NS(=O)(=O)c1ccc(N)cc1,inactive,
Nc1ccc(F)cc1,inactive,
CC(C)(C)C(=O)CCc1ccc(Cl)cc1,inactive,
O=C(O)c1c(Cl)ccc(Cl)c1Cl,inactive,
COc1cc2nc(N(C)CCCNC(=O)C3CCCO3)nc(N)c2cc1OC (stereo not given),inactive,
CCOc1ccc2nc(N)sc2c1,inactive,
CC1(C)C(=O)N(Cl)C(=O)N1Br,inactive,
C/C(=C\c1ccc(C(=O)O)cc1)c1ccc2c(c1)C(C)(C)CCC2(C)C,inactive,
NC(=O)c1ccccc1C(N)=O,68.9 µM (active),
O=[N+]([O-])c1ccc(Nc2ccc(Nc3ccccc3)c(S(=O)(=O)O)c2)c([N+](=O)[O-])c1,inactive,
O=C(Cl)c1ccc(F)c(Cl)c1,inactive,

Structure (SMILES),Potency,"activity, positive = activation"
CCCCCCCCCCCCN(CCCCCCCCCCCC)CCCCCCCCCCCC,inactive,
C=CC(=O)Nc1cc2c(Nc3ccc(F)c(Cl)c3)ncnc2cc1OCCCN1CCOCC1,inactive,
O=C1c2c(O)ccc([N+](=O)[O-])c2C(=O)c2c([N+](=O)[O-])ccc(O)c21,6.06 µM (active),
C/C(C=O)=C\c1ccccc1,inactive,
O=C1OC2(c3ccc(O)cc3Oc3cc(O)ccc32)c2ccc(N=C=S)cc21,inactive,
C[C@@H]1CN(c2c(F)c(F)c3c(=O)c(C(=O)O)cn(C4CC4)c3c2F)C[C@H](C)N1,,2.76% [at 19 µM] (inactive)
C=CCN(CC=C)CC=C,inactive,
COc1ccc(NC(=O)CC(C)=O)cc1,inactive,
Cc1ccc(Nc2c(F)cccc2Cl)c(CC(=O)O)c1,inactive,
CC(=O)OCC(=O)[C@@]1(O)[C@H](OC(C)=O)C[C@H]2[C@@H]3CCC4=CC(=O)C=C[C@]4(C)[C@@]3(F)[C@@H](O)C[C@@]21C,inactive,
CNc1ncnc2nc[nH]c12,inactive,
CCC(=O)OCCOc1ccccc1,inactive,
CCCCCC/C=C\CCCCCCCC(=O)O,inactive,
CC(=O)c1ccccc1[N+](=O)[O-],inactive,
NNC(=O)CCCCC(=O)NN,inactive,
CCC(CC)CO,inactive,
CC(=O)Oc1ccc([N+](=O)[O-])cc1CCl,27.3 µM (active),
COc1cc2nc(N3CCN(C(=O)C4COc5ccccc5O4)CC3)nc(N)c2cc1OC (stereo not given),inactive,
CN[C@H]1CC[C@@H](c2ccc(Cl)c(Cl)c2)c2ccccc21,inactive,
CC(=O)Oc1ccc(C2(c3ccc(OC(C)=O)cc3)Oc3ccccc3NC2=O)cc1,inactive,
